What all share (assay): NCI-60 one-dose screen, 48 h (100 = growth as untreated, 0 = no growth, -100 = all killed)
One test has as its system SK-MEL-2 melanoma. The settings on record: 10 µM.
The next test concerns EKVX NSCLC. Conditions: 10 µM.
For the next test, the system named is SN12C renal. Conditions: 10 µM.
The test system of the next test is TK-10 renal. Conditions: 10 µM unless noted.
A further test concerns ACHN renal. The settings on record: 10 µM.
For the next test, the system named is CAKI-1 renal. Conditions: 10 µM.
Another test deals with A498 renal. The settings on record: 10 µM.
Another test has as its system CCRF-CEM leukemia. The settings on record: 10 µM.
The test system of another test is MOLT-4 leukemia. The settings on record: 10 µM.
The test system of a further test is SR leukemia. The settings on record: 10 µM.
Another test has as its system RPMI-8226 leukemia. Conditions: 10 µM.
The next test deals with OVCAR-8 ovarian. Conditions: 10 µM.
Another test concerns OVCAR-5 ovarian. Conditions: 10 µM.
The subject of the next test is OVCAR-4 ovarian. The settings on record: 10 µM.
The test system of another test is SK-OV-3 ovarian. Conditions: 10 µM.
A further test has as its system IGROV1 ovarian. Conditions: 10 µM.
The test system of another test is OVCAR-3 ovarian. Conditions: 10 µM.
A further test concerns HS 578T breast. The settings on record: 10 µM.
In the next test the test system is NCI/ADR-RES ovarian. The settings on record: 10 µM.

Structures are written as SMILES. This is part of a sample that, as a whole, favours compounds with a hit. Of some 83,000 tested, about 20% had one in any assay.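 96-well plates, one dose, 48 hours. Percent growth reported; active if below 10.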 A number with no mark means an inactive call. Calls of active or inactive are those of the source.

Nine compounds from PubChem BioAssay (NCI) can be followed below.

Regarding `Oc1ccccc1O`, the growth is 90.1% with SK-MEL-2 melanoma; 109% in the test with EKVX NSCLC; 83.8% in the test with SN12C renal; 80.8% in the test with TK-10 renal; 92.4% with ACHN renal; 93.9% in the test with CAKI-1 renal. In addition, the growth is 87.9% in the test on A498 renal; 27.1% with CCRF-CEM leukemia; 74.4% in the test on MOLT-4 leukemia; 75.5% in the test on SR leukemia; 60.1% with RPMI-8226 leukemia; 86.3% in the test on OVCAR-8 ovarian. Moreover, the growth in the test on OVCAR-5 ovarian is 106%; in the test on OVCAR-4 ovarian, 77.4%; in the test with SK-OV-3 ovarian it was 120%; in the test with IGROV1 ovarian it was 79.1%; with OVCAR-3 ovarian, 92.3%; in the test on HS 578T breast, 112%. For the same compound, in the test with NCI/ADR-RES ovarian, the growth is 90.2%.
Consider `Cc1ccc(/C=C2\SC(=S)N(c3ccc(F)cc3)C2=O)o1`, for which the growth was 96.3% with SK-MEL-2 melanoma; 82.4% in the test on EKVX NSCLC; 87% in the test with SN12C renal; 102% in the test with TK-10 renal; 48.6% with ACHN renal; 54.9% with CAKI-1 renal. The growth in the test with A498 renal was 112%; in the test on CCRF-CEM leukemia, 89.2%; with MOLT-4 leukemia it was 79.1%; in the test with RPMI-8226 leukemia, 86.4%; in the test with OVCAR-8 ovarian, 0% (active); in the test with OVCAR-5 ovarian, 102%. The growth in the test on OVCAR-4 ovarian is 13.6%; with SK-OV-3 ovarian, 92.2%; with IGROV1 ovarian, 90.7%; in the test on OVCAR-3 ovarian, 79.1%; with HS 578T breast it was 52.2%; in the test with NCI/ADR-RES ovarian it was 73%.
Take `CCc1nc(N)nc(N)c1-c1ccc(Cl)cc1`: the growth in the test on SK-MEL-2 melanoma was 105%; with EKVX NSCLC, 74.9%; in the test on SN12C renal, 64.7%; with TK-10 renal, 104%; in the test with ACHN renal it was 40.9%; in the test on CAKI-1 renal, 91.4%. Moreover, the growth was 87.7% in the test on A498 renal; 68.4% in the test on CCRF-CEM leukemia; 56.4% with MOLT-4 leukemia; 57.3% in the test on SR leukemia; 47.7% with OVCAR-8 ovarian; 78.4% in the test with OVCAR-4 ovarian. The growth in the test on SK-OV-3 ovarian was 84%; in the test with OVCAR-3 ovarian it was 116%; with HS 578T breast, 103%; with NCI/ADR-RES ovarian, 56.4%.
Regarding `CCC(C)(C)C1CCC(O)CC1` (stereo unspecified), the growth with SK-MEL-2 melanoma is 103%; in the test on EKVX NSCLC it was 94.9%; in the test on SN12C renal, 98.7%; in the test with TK-10 renal, 98.7%; in the test with ACHN renal, 97.7%; in the test with CAKI-1 renal, 115%. Further, the growth in the test with A498 renal is 97.8%; in the test with CCRF-CEM leukemia it was 93.5%; with MOLT-4 leukemia it was 106%; with SR leukemia, 102%; in the test on RPMI-8226 leukemia, 101%; in the test with OVCAR-8 ovarian, 102%. Moreover, the growth is 92.5% in the test with OVCAR-5 ovarian; 107% in the test on OVCAR-4 ovarian; 103% in the test on SK-OV-3 ovarian; 107% with IGROV1 ovarian; 104% in the test on OVCAR-3 ovarian; 101% in the test on HS 578T breast. In the test on NCI/ADR-RES ovarian, the growth is 96.7%.
With `[O-][N+](=Nc1cccc(Cl)c1)c1cccc(Cl)c1`, the growth was 112% in the test with SK-MEL-2 melanoma; 88.8% in the test with EKVX NSCLC; 93% with SN12C renal; 108% with TK-10 renal; 94.3% with ACHN renal; 96.4% in the test with CAKI-1 renal. The growth with A498 renal was 103%; with CCRF-CEM leukemia, 111%; with MOLT-4 leukemia it was 125%; in the test with SR leukemia, 141%; in the test with RPMI-8226 leukemia, 81.9%; in the test with OVCAR-8 ovarian it was 114%. In addition, the growth with OVCAR-5 ovarian is 88.3%; with IGROV1 ovarian it was 76.4%; with OVCAR-3 ovarian it was 111%; with HS 578T breast, 112%; with NCI/ADR-RES ovarian it was 99%.
As to `CC(C)CCOC(=O)c1ccccc1`, the growth in the test with SK-MEL-2 melanoma was 106%; in the test on EKVX NSCLC, 110%; in the test on SN12C renal, 102%; in the test with TK-10 renal, 101%; in the test with ACHN renal, 111%; in the test on CAKI-1 renal, 97.1%. In addition, the growth is 97.7% with A498 renal; 109% in the test on CCRF-CEM leukemia; 98.7% in the test with MOLT-4 leukemia; 107% with SR leukemia; 118% with RPMI-8226 leukemia; 99.4% with OVCAR-8 ovarian. Besides, the growth is 105% in the test with OVCAR-5 ovarian; 107% in the test with OVCAR-4 ovarian; 104% with SK-OV-3 ovarian; 102% in the test with IGROV1 ovarian; 107% in the test on OVCAR-3 ovarian; 105% in the test with HS 578T breast. For the same compound, the growth in the test with NCI/ADR-RES ovarian is 107%.
Take `CCOc1ccccc1/C=N/Nc1nc2ccccc2o1`: the growth is 91.3% in the test with SK-MEL-2 melanoma; 101% with EKVX NSCLC; 92.2% in the test on SN12C renal; 104% with TK-10 renal; 103% in the test on ACHN renal; 110% in the test with CAKI-1 renal. Besides, the growth in the test on A498 renal is 92.1%; in the test on CCRF-CEM leukemia it was 95.8%; in the test with MOLT-4 leukemia it was 81.7%; with RPMI-8226 leukemia, 105%; in the test with OVCAR-8 ovarian, 108%; in the test with OVCAR-5 ovarian, 97.3%. Further, the growth in the test with OVCAR-4 ovarian was 41.9%; in the test with SK-OV-3 ovarian, 94.2%; with IGROV1 ovarian it was 116%; with OVCAR-3 ovarian, 122%; in the test with HS 578T breast, 101%; with NCI/ADR-RES ovarian it was 97.6%.
As for `CN(C)CCN(Cc1ccccc1)c1ccccc1`, the growth in the test with SK-MEL-2 melanoma was 124%; with EKVX NSCLC it was 110%; in the test on SN12C renal, 97.5%; in the test on TK-10 renal, 110%; with ACHN renal it was 110%; in the test with CAKI-1 renal, 77.2%. Moreover, the growth was 99% with A498 renal; 123% in the test on CCRF-CEM leukemia; 90.5% with MOLT-4 leukemia; 88.1% in the test with SR leukemia; 115% in the test with OVCAR-8 ovarian; 125% in the test with OVCAR-5 ovarian. Moreover, the growth with SK-OV-3 ovarian was 110%; with IGROV1 ovarian it was 124%; with OVCAR-3 ovarian, 121%; in the test with HS 578T breast it was 112%; in the test with NCI/ADR-RES ovarian, 103%.
Take `COc1ccc(-c2cc(-c3cc(-c4ccc(OC)cc4)nc(N)n3)nc(N)n2)cc1`: the growth with SK-MEL-2 melanoma was 115%; in the test with EKVX NSCLC, 92.1%; in the test with SN12C renal, 93.8%; in the test on TK-10 renal, 102%; in the test on ACHN renal it was 97.6%; in the test with CAKI-1 renal, 91.9%. Moreover, the growth in the test with A498 renal was 94.1%; in the test on CCRF-CEM leukemia, 76.7%; in the test on MOLT-4 leukemia, 112%; in the test with RPMI-8226 leukemia it was 99.5%; with OVCAR-8 ovarian, 99.1%; in the test on OVCAR-5 ovarian, 93.5%. Further, the growth in the test on OVCAR-4 ovarian was 99.6%; in the test with SK-OV-3 ovarian, 106%; in the test on IGROV1 ovarian, 109%; in the test on OVCAR-3 ovarian it was 107%; in the test with HS 578T breast, 96.4%; in the test with NCI/ADR-RES ovarian, 100%.
